# Test results as given in PubChem BioAssay AID463173 (ICCB-Longwood Screening Facility, Harvard Medical School, 2010).
# Among all 52,000 compounds or so, about 4,300 (8.3%) were called active. What follows is part of a selection rich in actives, with near analogues and random picks from the rest. Values without a mark were called inactive. Cut-off read from the data, not from the text of the source: active = survival mostly below about 52% (no sharp cut-off); inactive = mostly above about 56%.
# Test system: DeltatarO mutant
# Test: growth inhibition of S. aureus wild type versus tarO mutant, primary screen, teichoic acid synthesis inhibitors, RN4220, OD600 (AID 463173)
# Conditions: OD600, 18 h, stronger effect = lower value, screened at 18.75 µg/mL (by protocol)
row,SMILES,survival
1,CCc1c(C)nc2nc(-c3ccccc3)nn2c1NCc1ccc(C)cc1,-4% (active)
2,O=C(COc1ccccc1Cl)Nc1ccc(Cl)c(-c2nc3ccccc3o2)c1,51%
3,Cc1ccc2cc(CN(CC3CCCO3)C(=O)C3CCC3)c3nnnn3c2c1 (stereo not given),95%
4,Cc1c(C(=O)N(Cc2cccc(F)c2)C2CCS(=O)(=O)C2)oc2cc(Br)ccc12 (stereo not given),63%
5,O=C(Nc1c(C(=O)N2CCN(c3ccc(F)cc3)CC2)oc2ccccc12)c1c(F)cccc1F,95%
6,O=C(C1CCCCC1)N(Cc1nc2sc3c(c2c(=O)[nH]1)CCCC3)Cc1cccs1,66%
7,COc1cc(OC)c(NC(=O)c2ccc3c(Cl)c4c(nc3c2)CCCC4)cc1Cl,85%
8,COC(=O)c1ccccc1NC(=O)c1oc2ccc3c(c2c1C)C(=O)CC(C)(C)O3,80%
9,CN(C)c1ccc(CNC(=O)C2CCCN(S(=O)(=O)c3ccc4c(ccn4C)c3)C2)cc1 (stereo not given),83%
10,CN(C)CCN(C(=O)c1ccco1)c1nc2c(F)cc(F)cc2s1,72%
11,CCOC(=O)N1CCC(NC(=O)c2cnn(-c3ccc(C)cc3C)c2C2CCN(C(=O)OC(C)(C)C)CC2)CC1,124%
12,O=c1cc(CSc2nnc(COc3ccccc3)o2)c2ccccc2[nH]1,107%
13,CCCSc1oc(-c2ccco2)nc1S(=O)(=O)c1ccc(Br)cc1,55%
14,COc1ccc(-c2nc3cc(NC(=O)COc4ccccc4C)ccc3o2)cc1,60%
15,Cc1ccc(-c2c3c(=O)n(C)c(=O)n(C)c3c3n2-c2ccccc2NC3c2ccc(C)cc2O)cc1 (stereo not given),2% (active)
16,Cc1c(-c2nsc(NC(=O)c3ccc(Cl)cc3)n2)nnn1-c1ccc(C(C)C)cc1,66%
17,CCn1c(CN2CCC(C)CC2)nc2cc(NC(=O)c3ccc([N+](=O)[O-])cc3)ccc21,86%
18,NC(=O)CSc1ncnc2c1cnn2-c1ccccc1,82%
19,CC(C)(C)C(=O)OCc1cc(=O)n2nc(C3CC3)sc2n1,80%
20,COc1ccccc1C(=O)Nc1c(C(=O)c2ccccc2)oc2ccccc12,-1% (active)
21,Cc1ccc(C)c(Nc2nn3c(=O)c4ccc(C(=O)NCc5ccccc5)cc4nc3s2)c1,55%
22,CCOC(=O)c1ccc(N2C(=O)c3n[nH]c(-c4ccco4)c3C2c2ccc(OCC)cc2)cc1 (stereo not given),91%
23,Cc1ccc(CNC(=O)CCC(=O)N2CCSc3ccccc32)cc1,113%

row,SMILES,survival
1,CCc1ccccc1NC(=O)CC1Sc2ccc(C(F)(F)F)cc2NC1=O (stereo not given),82%
2,COc1ccccc1NC(=O)c1sc2cccc(Cl)c2c1Cl,64%
3,CCOc1ccc(-n2cc(-c3ccccc3)c3c(NCc4ccc(F)cc4)ncnc32)cc1,95%
4,CCn1cnc2sc(C(=O)Nc3ccccc3)c(C)c2c1=O,87%
5,Cc1ccc(C(=O)CSc2ncn(-c3ccccc3)n2)c(C)c1,42%
6,Cc1ccc(CNC(=O)C2CCCN(c3nn4cc(-c5ccc(C)cc5)nc4s3)C2)cc1 (stereo not given),93%
7,CC(=O)c1ccc(NC(=O)c2cc(-c3ccc4c(c3)OCO4)on2)cc1,67%
8,Cc1ccc(-n2ncc(C(=O)NCCCN3CCCCC3)c2C2CCN(C(=O)OC(C)(C)C)CC2)c(C)c1,46% (active)
9,CC(C)CCNC(=O)c1nn(C)c2c1CSc1ccccc1-2,70%
10,Cc1ccc(NC(=O)CN(CCc2ccccc2)S(=O)(=O)c2ccccc2)c(C)c1,38% (active)
11,Cc1ccc(N(C)C(=O)C2CCN(S(=O)(=O)c3cn(C)cn3)CC2)cc1,37% (active)
12,NC(=O)c1cc(Cl)nc2ccccc12,81%
13,COc1ccc(N(Cc2nnc3n2CCCCC3)C(=O)Nc2cccc(C)c2)cc1Cl,81%
14,Cc1cc(/C=C(\C#N)C(=O)Nc2ccccc2)c(C)n1-c1ccc(F)cc1,59%
15,CC(C)n1nnnc1SCC(=O)c1ccc2c(c1)OCCO2,87%
16,COc1cccc(NC(=O)Nc2ccc3snnc3c2)c1,68%
17,CN(C)CCCC1(O)c2ccccc2CCc2ccccc21,85%
18,CCN(CC)C(=O)c1sc(NC(=O)C2c3ccccc3Oc3ccccc32)c(C(=O)OC(C)C)c1C,30% (active)
19,CC1=C(c2ccc(C(C)C)cc2)S(=O)(=O)N=C1N1CCN(c2ccc(F)cc2)CC1,74%
20,O=C(Nc1ccc(NC(=O)c2cc3ccccc3o2)cc1)c1ccccc1,86%
21,CCc1cccc(C)c1NC(=O)CSc1nc(C)cc(C)c1C(=O)Nc1ccccc1,44%
22,O=C(NCCCN1CCCCC1)c1cc(Sc2ccc(Cl)cc2)nc2ccccc12,17% (active)
23,COc1ccc(-n2nc3ccc(NC(=O)c4ccc(-c5cc(Cl)ccc5Cl)o4)cc3n2)cc1,40% (active)

row,SMILES,survival
1,Cc1ccc2c(CC(=O)N(Cc3ccc(Cl)cc3)Cc3ccco3)coc2c1,99%
2,Cc1cccc(OC(=O)c2snnc2C)c1,88%
3,COc1ccc(CCNC(=O)CSc2nc3nc(C)c(Cc4ccc(C)cc4)c(C)n3n2)cc1OC,55%
4,CCn1c(SCC(=O)c2ccccc2)nnc1-c1ccco1,86%
5,CCOC(=O)c1sc(NC(=O)c2cc(CC)on2)c(C(=O)OCC)c1C,54%
6,Cc1cc(OCC(=O)Nc2sc3c(c2C#N)CCC(C)C3)ccc1Cl (stereo not given),78%
7,CCN(CC)S(=O)(=O)c1ccc(-c2nnc(SCC(=O)N3CCCC3)n2CC)cc1,103%
8,CCOc1ccc(CNC(=O)c2cc3c(s2)-c2ccccc2OC3)cc1,71%
9,COc1cccc2sc(N3CCN(C(=O)CS(=O)(=O)c4ccc(Cl)cc4)CC3)nc12,-4% (active)
10,COc1ccc(OC)c(NC(=O)CSc2c3c(nc4ccccc24)CCCC3)c1,93%
11,Cc1ccc(-c2ccc(C#N)c(=O)n2CC(=O)N2CCNC(=O)C2(C)C)cc1,88%
12,C=Cc1ccc(Cn2c(=O)cc(C)c3c(C)nn(C)c32)cc1,8% (active)
13,CCN1CCN(c2ncc3c(n2)CCN(Cc2ccccc2C)C3)CC1,-1% (active)
14,COc1ccc(C(=O)Nc2nc(-c3ccc(Br)cc3)ns2)cc1,58% (active)
15,O=C(c1ccc2c(Cl)c3c(nc2c1)CCCC3)N1CCN(c2ccccc2F)CC1,-3% (active)
16,COc1ccccc1CNC(=O)c1ccc(CSc2nc3ccncc3n2Cc2ccccc2C)cc1,74%
17,Cn1c(=O)c2c(nc(CN3CCN(c4ccccc4F)CC3)n2Cc2ccccc2F)n(C)c1=O,92%
18,CCC(CC)C(=O)Nc1ccccc1C(=O)OCc1cc(=O)n2nc(C3CCCCC3)sc2n1,92%
19,CC1=C(C(=O)Nc2cccc(C(F)(F)F)c2)C(c2ccccn2)n2ncnc2N1 (stereo not given),102%
20,CC1=C(c2ccc(C)c(C)c2)S(=O)(=O)N=C1N1CCC(C(=O)NCc2ccccc2C)CC1,76%
21,CCOCCn1ccc2c(OCC(=O)Nc3cc(C)cc(C)c3)cccc2c1=O,83%
22,COc1cccc(CNC(=O)CSc2ncc3c(n2)-c2cc(Cl)ccc2N(C)S3(=O)=O)c1,92%
23,COc1ccc(CNC(=O)C2CCCN(C(=O)c3cnn(-c4ccc(F)cc4)c3-n3cccc3)C2)cc1 (stereo not given),86%

row,SMILES,survival
1,CCCCCn1c(CCCNC(=O)c2cccc(C)c2)nc2ccccc21,51%
2,COc1cccc(C(=O)Nc2cccc(C(=O)OCc3cc(=O)n4c(C)csc4n3)c2)c1,128%
3,CCS(=O)(=O)N1CCc2cc(C(=O)N3CCN(c4ccc(OC)cc4)CC3)ccc21,40% (active)
4,O=S(=O)(c1ccccc1)c1nc(-c2cccc(Cl)c2)oc1N1CCOCC1,57%
5,O=c1[nH]c(SCc2c(F)cccc2Cl)nc2c1CCC2,74%
6,Cc1ccc(Cl)cc1NC(=O)C1CCC(CNS(=O)(=O)c2cccc3nsnc23)CC1 (stereo not given),100%
7,COc1cccc(CCNC(=O)c2c(O)nc3cc(C)ccn3c2=O)c1,82%
8,CCc1ccc(CN(Cc2ccco2)C(=O)c2cc(-c3ccc(Cl)cc3)on2)cc1,75%
9,CCOC(=O)C1CCN(C(=O)c2ccc(C)c(NC(=O)c3nsc4ccccc34)c2)CC1,88%
10,COc1ccccc1NC(=O)CSc1ccc(-c2sc(C)nc2C)nn1,92%
11,Cc1ccc(OCCSc2nc3ccccc3n2CC(=O)N2CCCCC2)c(C)c1,51%
12,COc1ccc(C)cc1NC(=O)N1CCCn2nc(C)cc21,73%
13,Cc1ccc(-c2nc(NC(=O)CSc3ncnc4sc5c(c34)CCC(C)C5)ns2)cc1 (stereo not given),69%
14,CCC(C(=O)N1CCN(c2ccc(OC)cc2)CC1)n1nc(C)n2c(cc3occc32)c1=O (stereo not given),117%
15,CCOc1ccc(CNC(=O)c2cc3oc4ccccc4c3n2C)cc1,95%
16,COc1ccc(-c2cc(C(F)(F)F)nc(NCCc3ccccc3)n2)cc1,1% (active)
17,O=c1c2sc3ccccc3c2n(Cc2cccc(C(F)(F)F)c2)c(=O)n1Cc1ccccc1,67%
18,CC(C)CCN(Cc1ccco1)C(=O)c1cc2c(Cl)nc3ccccc3c2s1,68%
19,CCOC(=O)c1c(NC(=O)c2cc(-c3cccc(Cl)c3)on2)sc(C)c1C,56% (active)
20,CCc1ccc2nc(N(Cc3cccnc3)C(C)=O)sc2c1,91%
21,COc1ccc(NC2=C(c3ccccc3)C(=O)c3ccccc32)cc1Cl,116%
